Bioassay records as filed in PubChem BioAssay.
Hits are enriched below; roughly 2.4% of the tested compounds scored in any of these assays.
D2 ag-1: Beta-Arrestin HTS for Positive Allosteric Modulators of the Human D2 Dopamine Receptor: Agonists; D(2) dopamine receptor (Homo sapiens), P14416; DiscoveRx PathHunter D2 beta-arrestin, luminescence, 90 min; 100% = 57 uM dopamine signal; activation, % (test concentration not listed); 0.084% of 360,000 active; AID 624465, 2012; in the data active = activation above about 40%; inconclusive = between about 15% and that limit
Target sequence (P14416 whole entry, looked up): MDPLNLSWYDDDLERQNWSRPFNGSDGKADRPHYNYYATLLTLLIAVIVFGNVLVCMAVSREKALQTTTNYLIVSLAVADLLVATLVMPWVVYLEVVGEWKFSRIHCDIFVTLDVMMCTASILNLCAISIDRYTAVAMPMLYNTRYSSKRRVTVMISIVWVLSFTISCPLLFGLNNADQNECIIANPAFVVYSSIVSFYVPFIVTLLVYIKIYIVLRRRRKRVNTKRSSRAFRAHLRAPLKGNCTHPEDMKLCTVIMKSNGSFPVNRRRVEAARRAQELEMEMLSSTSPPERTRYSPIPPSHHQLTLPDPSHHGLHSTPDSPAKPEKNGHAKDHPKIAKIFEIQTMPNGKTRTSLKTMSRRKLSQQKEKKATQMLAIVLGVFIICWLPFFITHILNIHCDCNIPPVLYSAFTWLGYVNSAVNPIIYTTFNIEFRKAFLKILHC
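Agonist mode: compounds alone added to overnight-plated D2 PathHunter cells for 90 min at 37 C, with 57 uM final dopamine (EC100) defining full response. Beta-arrestin recruitment detected by chemiluminescent reagent, read after 1 h at ambient temperature.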
D2 PAM-1: HTS Assay for Positive Allosteric Modulators of the Human D2 Dopamine Receptor: Primary Screen for Potentiators; D(2) dopamine receptor (Homo sapiens), P14416; HEK293 T-REx D2, calcium flux, EC20 dopamine potentiation; potentiation, % at 10 µM; 0.34% of 340,000 active; AID 485347, 2010;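 active = potentiation over 3 SD above the plate norm, cut at about 30% in these data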
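Calcium flux readout, no-wash dye, 1 read/s. Inducible HEK293 Trex D2 line, overnight 30 C. Compound alone 180 s (agonist flags), then EC20 dopamine, another 180 s to score potentiation.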
D2 PAM-2: Beta-Arrestin HTS for Positive Allosteric Modulators of the Human D2 Dopamine Receptor: Potentiators; D(2) dopamine receptor (Homo sapiens), P14416; DiscoveRx D2 beta-arrestin cells, luminescence, 90 min; 100% = 57 uM dopamine signal; potentiation, % (no concentration beside the values); 0.23% of 360,000 active; in the data active = potentiation above about 50%; inconclusive = mostly about 30% to 49%
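PathHunter D2 cells, attached overnight at 37 deg C, received compound in DMSO plus dopamine at EC20 (50 nM final) for 90 min at 37 deg C. Beta-arrestin recruitment was read as luminescence after 1 h with detection reagent at ambient temperature.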
D2 antagonist: HTS Assay for Allosteric Antagonists of the Human D2 Dopamine Receptor: Primary Screen for Antagonists; D(2) dopamine receptor (Homo sapiens), P14416; HEK293 TREx D2 cells, calcium flux, dopamine EC80; inhibition, % at 10 µM; 2% of 340,000 active; in the data active = inhibition above about 30%; inactive = below that, where a call was filed
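Overnight-induced (tetracycline, 30 C) HEK293 T-REx cells carrying force-coupled D2 receive a no-wash calcium dye, then compound, then EC80 dopamine at 180 s; signals are read kinetically throughout.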
D2 ag-2: HTS Assay for Allosteric Agonists of the Human D2 Dopamine Receptor: Primary Screen for Agonists. D(2) dopamine receptor (Homo sapiens), P14416. HEK293 T-REx D2 cells, calcium flux agonist mode. activation, % at 2 µM. 0.53% of 340,000 active. AID 485358, 2010;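 active = activation over 3 SD above normal in the single-dose calcium agonist read, cut at about 30% in these data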
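HEK293 Trex D2 cells, tetracycline-induced, o/n 30 C 5% CO2; no-wash Ca dye, RT 30–90 min; 10-cycle baseline, 23 nl cpd added, kinetic Ca read 180 s; agonist hits = positive Ca response.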
D3 arrestin ag: qHTS of D3 Dopamine Receptor Agonist: D3 Dopamine Receptor B-arrestin Agonist Confirmatory Assay; 4% of 2,300 active; AID 720506, 2013; shares compounds with D2 ag-2; Potency, µM (series often up to 76.9 µM), most hits filed as activators; DiscoveRx D3 beta-arrestin cells, luminescence, 90 min; also: nearly all actives have a fitted effect of over 70% in size
D2 ag-3: qHTS of D3 Dopamine Receptor Agonist: D2 Dopamine Receptor B-arrestin Agonist Counterscreen | DiscoveRx PathHunter D2 beta-arrestin, luminescence, 90 min; response scale: percent relative to full dopamine signal | Potency, µM (series often up to 76.9 µM), most hits filed as activators | 5.9% of 2,300 active | AID 720507, 2013 | shares compounds with D2 ag-2; also: nearly all actives have a fitted effect of over 70% in size
Large screens that a line does not name were inactive (follow-up assays come after a bar, where shown). Unless noted, calls follow the shape of the dose curve; as a rule, active = well fitted activation curve with a large enough effect; inconclusive = small, poorly fitted or top-dose-only effect; inactive = flat fitted curve, though single readings scatter.

c1cnc(N2CCN(Cc3c[nH]c4ccccc34)CC2)nc1	D2 ag-1 inconclusive, D2 PAM-2 inconclusive, D2 antagonist 83, D2 ag-2 86 | D3 arrestin ag inactive | D2 ag-3 inconclusive
COc1ccc(NC(=O)COC(C)=O)cc1Cl	none
O=C(NCCCN1CCN(c2ccccc2F)CC1)C1CCCN(S(=O)(=O)c2cnc[nH]2)C1 (stereo not drawn)	D2 antagonist 65, D2 ag-2 68 | D3 arrestin ag inconclusive | D2 ag-3 inactive
Cc1ccc(NS(=O)(=O)c2ccc(NC(=O)N3CCCC3)cc2)cc1C	none (no result: D2 ag-1, D2 PAM-2, D2 antagonist)
O=C(Nc1ccccc1Cl)c1cc[n+](Cc2ccc([N+](=O)[O-])cc2)cc1	none
Cc1ccc(C)c(-c2nnc(NC(=O)Cc3ccc(F)cc3)o2)c1	none
COc1ccc(-c2c(-c3cc(OC)cc(OC)c3)n(C)c3ccc(-c4cnc(N)nc4)cc23)cc1	none (no result: D2 PAM-1, D2 antagonist, D2 ag-2)
COc1cc(OC)cc(-c2c(-c3cccs3)c3cc(-c4ccc(SC)cc4)ccc3n2C)c1	D2 antagonist 57.7 | D3 arrestin ag inactive | D2 ag-3 inactive
O=C(/C=C/c1ccco1)Nc1sc2c(c1C(=O)O)CCC2	none
CN(Cc1ccc(C(C)(C)C)cc1)C(=O)c1ccc2c(=O)n3c(nc2c1)CCC3	none
Cc1ccccc1-c1cc(C(=O)NCC2CC2)nn1CC1CC(c2cccc([N+](=O)[O-])c2)=NO1 (stereo not drawn)	none | D3 arrestin ag inactive | D2 ag-3 inactive
O=C(Nc1cccc(Cl)c1)c1ccc(F)c(S(=O)(=O)NCc2ccc3c(c2)OCO3)c1	none | D3 arrestin ag inactive | D2 ag-3 inactive
COc1ccc(CN(C)C(=O)C2CSC3(C)CCC(=O)N23)cc1 (stereo not drawn)	none
O=C(N/N=C/c1c(O)ccc2ccccc12)c1cccnc1	none
c1ccc(C2CCC(N3CCN(c4ccccc4)CC3)CC2)cc1 (stereo not drawn)	D2 ag-2 64 | D3 arrestin ag inactive | D2 ag-3 inactive
Cc1cccc(Nc2nc(N)nc(CN3CCN(c4ccccc4)CC3)n2)c1	D2 ag-1 inconclusive, D2 PAM-2 inconclusive, D2 antagonist 51, D2 ag-2 71 | D3 arrestin ag inactive | D2 ag-3 inconclusive
CS(=O)(=O)Nc1cccc(C2=NN(S(=O)(=O)c3ccc(F)cc3)C(c3cccs3)C2)c1 (stereo not drawn)	D2 antagonist 31
Cc1ccc(NC(=O)CC(NC(=O)c2ccccc2Cl)c2ccccc2)nc1 (stereo not drawn)	none | D3 arrestin ag inactive | D2 ag-3 inactive
CCSc1nc2c(c(=O)[nH]1)C(C(C)C)C(C#N)=C(N)O2 (stereo not drawn)	D2 ag-2 45 | D3 arrestin ag inactive | D2 ag-3 inactive
O=C(NCC(c1ccco1)N1CCCC1)c1cc2cc(Cl)ccc2o1 (stereo not drawn)	none
C[C@H](CO)N1C[C@H](C)[C@@H](CN(C)C(=O)NC2CCCCC2)Oc2c(NC(=O)Nc3ccccc3)cccc2C1=O	none (no result: D2 PAM-1, D2 antagonist, D2 ag-2)
CN(C)c1ccc(/C=N/N(CCO)C2=NS(=O)(=O)c3ccccc32)cc1	none | D3 arrestin ag inactive | D2 ag-3 inactive
CCOC(=O)N1CCC(N2CCN(Cc3ccccc3)C(CCO)C2)CC1 (stereo not drawn)	D2 ag-1 inconclusive, D2 antagonist 76, D2 ag-2 78 | D3 arrestin ag inactive | D2 ag-3 inconclusive
